Our source for the outcome and AC50 values is PubChem BioAssay (EPA / NIEHS).

As usually defined, the AC50 is the midpoint of the concentration-response curve, whichever way the signal moves.

Experiment [1] is described as follows: ATG_CRE_CIS: Attagene CIS-FACTORIAL HepG2 Assay for human cAMP Responsive Element (CRE) binding protein 3 (AID 2282926). The note with it: HepG2 CRE cis-reporter, Attagene multiplexed mRNA; actives raise or lower the signal. An outline of the steps: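 We dosed HepG2 cells bearing multiple cis-promoter reporter units for 24 h and measured reporter mRNA by RT-PCR with capillary electrophoresis detection. Bidirectional concentration-response fitting used DMSO as negative control.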

The target in experiment [2] is CCAAT/enhancer-binding protein beta (Homo sapiens) (UniProt P17676). As to the kind of experiment: ATG_C_EBP_CIS: Attagene CIS-FACTORIAL HepG2 Assay for human CCAAT/Enhancer Binding Protein (C/EBP) beta (AID 2282927). The note with it: HepG2 Attagene cis-factorial transcription factor reporter; actives raise or lower the signal. The method, boiled down:
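Transiently transfected HepG2 (MRTU library, endogenous TF-driven promoters); 24 h dosing; total RNA → oligo(dT) RT → PCR → 6-FAM primer extension → HpaI digest → CE; fit bidirectionally vs DMSO.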

Experiment [3] in a line: ATG_CMV_CIS: Attagene CIS-FACTORIAL HepG2 Assay for human CMV (Internal Marker) (AID 2282928).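 Further: endpoint acts as a background internal control marker rather than a target.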 The settings on record: HepG2 CMV promoter reporter, transcription factor profiling; actives raise or lower the signal. The method, boiled down: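 After transient transfection of HepG2 with reporter transcription units driven by cis-regulatory promoters, cells receive test chemical for 24 h. Labeled reporter amplicons, digested with HpaI, are sized and quantified by capillary electrophoresis against DMSO.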

A short description of experiment [4]: ATG_DR4_LXR_CIS: Attagene CIS-FACTORIAL HepG2 Assay for human Liver X Receptor (LXR), DR4 submotif (AID 2282929). The note with it: HepG2 Attagene DR4 cis-reporter, mRNA transcription; actives raise or lower the signal. An outline of the steps:
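DR4 cis-reporter in HepG2, 24 h exposure. Detection: RT-PCR, 6-FAM labelling, CE fragment analysis. Endpoint fitted bidirectionally, DMSO = baseline.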

Experiment [5] concerns the target Aryl hydrocarbon receptor (Homo sapiens) (UniProt P35869). As to the kind of experiment: ATG_Ahr_CIS: Attagene CIS-FACTORIAL HepG2 Assay for human Aryl Hydrocarbon Receptor (Ahr) (AID 2282930). The note with it: HepG2 AhR cis-factorial reporter transcription; actives raise or lower the signal. An outline of the steps: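 Read-out: reporter mRNA quantified by RT-PCR with fluorescent primer extension and capillary electrophoresis. Human HepG2 liver cells carried transfected cis-promoter reporter units and were exposed to chemical for 24 h; gain or loss fitted relative to DMSO.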

Experiment [6] is described as follows: ATG_AP_1_CIS: Attagene CIS-FACTORIAL HepG2 Assay for human Activator Protein 1 (AP-1) (AID 2282931). The settings on record: HepG2 Attagene cis-factorial AP-1 reporter mRNA; actives raise or lower the signal. An outline of the steps:
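Cis-regulated reporter units transiently expressed in HepG2 report endogenous transcription-factor activity. Signal: reporter mRNA at 24 h, via RT-PCR and fluorescent capillary electrophoresis. Endpoint derived by bidirectional fitting, DMSO as negative control.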

Experiment [7] can be described thus: ATG_AP_2_CIS: Attagene CIS-FACTORIAL HepG2 Assay for human Activator Protein 2 (AP-2) (AID 2282932). The settings on record: HepG2 AP-2 cis-reporter, Attagene transcription factor profiling; actives raise or lower the signal. The method, boiled down:
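Multiplexed mRNA reporter assay in HepG2: cis-regulated units report endogenous factor activity after 24 h treatment. Fluorescence from capillary electrophoresis of RT-PCR products gives the signal, with DMSO as baseline.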

The nature of experiment [8]: ATG_BRE_CIS: Attagene CIS-FACTORIAL HepG2 Assay for human Bone Morphogenetic Protein (BMP) Response Element (BRE) (AID 2282933). The note with it: HepG2 BMP response element reporter, Attagene transcription factor profiling; actives raise or lower the signal. An outline of the steps:
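Transient MRTU transfection of human HepG2 liver cells; 24 h compound treatment; total RNA isolated, reverse-transcribed, PCR-amplified, 6-FAM labelled, HpaI-cut, capillary electrophoresis. DMSO = negative control/baseline, bidirectional fit.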

Experiment [9] in a line: APR_HepG2_NuclearSize_72hr: Apredica 72-hour HepG2 Assay for Nuclear Size (AID 2282925). The note with it: high-content imaging, actives raise or lower the signal. The protocol: APR_HepG2_72hr is a cell-based, multiplexed-readout assay that uses HepG2, a human liver cell line, with measurements taken at 72 hours after chemical dosing in a 384-well plate.APR_HepG2_NuclearSize_72hr is one of 10 assay component(s) measured or calculated from the APR_HepG2_72hr assay. It is designed to make measurements of cell phenotype, a form of morphology reporter, as detected with fluorescence intensity signals by HCS Fluorescent Imaging technology.Data from the assay component APR_HepG2_NuclearSize_72hr was analyzed into 1 assay endpoint. This assay endpoint, APR_HepG2_NuclearSize_72hr, was analyzed with bidirectional fitting relative to DMSO as the negative control and baseline of activity. Using a type of morphology reporter, measures of all nuclear dna for gain or loss-of-signal activity can be used to understand the signaling at the nuclear-level. Furthermore, this assay endpoint can be referred to as a primary readout, because this assay has produced multiple assay endpoints where this one serves a signaling function. To generalize the intended target to other relatable targets, this assay endpoint is annotated to the cell morphology intended target family, where the subfamily is organelle conformation.
Cells were treated with dimethyl sulfoxide (DMSO) as a solvent control at a final concentration of 0.5% v/v or with compounds in DMSO with a resulting final DMSO concentration of 0.5% v/v. Compound treatment was done at concentrations of 0.39, 0.78, 1.56, 3.12, 6.24, 12.5, 25, 50, 100, and 200 uM in duplicate on each plate. Cells were treated with compounds for 1, 24, or 72 hr. Carbonyl […] m-chloro-phenylhydrazone (CCCP) and taxol were used as positive controls for mitochondrial function and cytoskeletal stability, respectively; DMSO served as the negative control for this experiment. Cells were fixed by the direct addition of 50 uL formaldehyde in Hank's Balanced Salt Solution (HBSS) to a final concentration of 3.7%. After incubation in the fixation medium for 30 min at room temperature (293-298 K), cells were rinsed twice with HBSS and treated with cell permeabilization buffer (16 uL of 0.5% Triton X-100) for 10 min at room temperature (293-298 K) before labeling. For mitochondrial membrane potential and mitochondrial measurements, pre-fixed cells were incubated with 50 uL of MitoTracker Red CMXRos (Invitrogen) at a concentration of 250 nM for 30 min before fixation. In the remaining cases, post-fixed cells were labeled by incubation with a multiplexed mixture of primary antibodies in HBSS for 60 min at room temperature (293-298 K) to detect immunoreactivity of c-Jun (1:500), phospho-histone H3 (1:100), phospho-histone H2A.x (1:200), p53 (1:400), alpha-tubulin (1:200) and Hoechst 33342 (2 ug/mL). Cells were labeled for multiplexed imaging on two separate plates: a) Hoechst 33342, MitoTracker Red, phospho-histone H3, and alpha-tubulin, and b) Hoechst 33342, phospho-histone H2A.x, and c-Jun. A final rinse with HBSS (50 uL) was performed before analysis. The primary and secondary antibodies for the proteins were phospho-histone H3 (rabbit anti-phospho-histone H3 and FITC-donkey anti-rabbit IgG), phospho-histone H2A.x (mouse anti-phospho-histone H2A.x and FITC-donkey anti-mouse IgG), c-Jun (rabbit anti-phospho-c-Jun and Cy3-donkey anti-rabbit IgG), p53 (sheep anti-p53 and Cy5-donkey anti-sheep IgG), alpha-tubulin (mouse anti-alpha-tubulin and Cy5-donkey anti-mouse IgG). […]

Values joined by “and” are separate entries in the source; they are usually repeats but may differ in a detail not shown here. Identical values can stand only once. Some compounds were tested as several samples or in several runs, with calls that do not always agree. Active and inactive are the calls of the source. How the source made its calls: active means hit-call score of the fitted dose curve at least 0.9, where 1 is the maximum; inactive means score below 0.9.

CCAAT/enhancer-binding protein beta (Homo sapiens), sequence (P17676 whole entry, looked up): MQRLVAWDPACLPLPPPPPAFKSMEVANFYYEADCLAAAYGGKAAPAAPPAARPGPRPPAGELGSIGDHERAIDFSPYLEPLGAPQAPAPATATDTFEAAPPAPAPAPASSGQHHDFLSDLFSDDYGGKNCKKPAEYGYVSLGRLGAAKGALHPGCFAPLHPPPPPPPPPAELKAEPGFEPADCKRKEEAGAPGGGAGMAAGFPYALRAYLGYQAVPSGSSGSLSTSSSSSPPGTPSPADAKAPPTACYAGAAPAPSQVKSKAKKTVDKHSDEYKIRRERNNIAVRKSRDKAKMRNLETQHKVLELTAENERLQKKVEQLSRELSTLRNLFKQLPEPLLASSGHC
Aryl hydrocarbon receptor (Homo sapiens), sequence (P35869 whole entry, looked up): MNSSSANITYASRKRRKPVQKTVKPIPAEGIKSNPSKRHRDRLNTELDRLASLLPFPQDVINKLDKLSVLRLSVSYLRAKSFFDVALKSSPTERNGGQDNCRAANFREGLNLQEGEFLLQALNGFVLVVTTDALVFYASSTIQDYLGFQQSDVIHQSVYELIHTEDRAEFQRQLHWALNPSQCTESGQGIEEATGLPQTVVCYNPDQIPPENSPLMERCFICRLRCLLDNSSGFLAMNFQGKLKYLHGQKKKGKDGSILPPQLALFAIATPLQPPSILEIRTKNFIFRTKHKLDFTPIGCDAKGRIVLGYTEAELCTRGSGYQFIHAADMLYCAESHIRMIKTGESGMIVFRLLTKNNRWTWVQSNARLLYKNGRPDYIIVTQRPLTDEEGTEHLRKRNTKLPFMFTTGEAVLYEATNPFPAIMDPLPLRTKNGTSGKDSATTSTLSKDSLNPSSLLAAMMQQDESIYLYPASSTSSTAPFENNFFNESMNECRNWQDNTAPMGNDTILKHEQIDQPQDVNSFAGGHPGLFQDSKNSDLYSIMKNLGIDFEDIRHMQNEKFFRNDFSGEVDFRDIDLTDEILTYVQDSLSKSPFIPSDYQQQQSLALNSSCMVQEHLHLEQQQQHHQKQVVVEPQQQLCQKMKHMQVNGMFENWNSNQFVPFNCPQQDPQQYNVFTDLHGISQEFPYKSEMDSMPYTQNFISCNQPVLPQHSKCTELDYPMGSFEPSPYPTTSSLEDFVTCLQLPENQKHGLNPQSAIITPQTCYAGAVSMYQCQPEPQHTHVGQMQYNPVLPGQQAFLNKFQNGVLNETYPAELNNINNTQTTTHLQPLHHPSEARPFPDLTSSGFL

Regarding `CCC(C)(C)C1CCC(OC)CC1` (stereo not given), the compound was called inactive in experiment [1], in experiment [2], in [3], in experiment [4], in experiment [5] and in [6]. Further, the outcome in experiment [7] and in experiment [8] was inactive.
In the case of `C1COCO1`, the compound was called inactive in experiment [1], in [2], in experiment [3], in experiment [4], in experiment [5] and in experiment [6]. In addition, the call in experiment [7] and in [8] was inactive.
On to `Cc1ccccc1S`, for which the AC50 in [1] is 72.3 µM (active); in experiment [4] it was 75.5 µM (active); in experiment [6] it was 36.6 µM (active). In addition, the result in [2], in experiment [3], in [5], in experiment [7] and in experiment [8] was inactive.
`CC/C=C\C#N`: the call in experiment [1], in experiment [2], in experiment [3], in [4], in experiment [5] and in [6] was inactive. In addition, the call in experiment [7] and in [8] was inactive.
Take `CCCCCCCCCCCCN1CCOCC1`: the compound was called inactive in experiment [1], in experiment [2], in experiment [5] and in experiment [7]. Besides, the concentration at half-maximal activity (AC50) in [3] was 44.8 µM (active); in experiment [4], 60.5 µM (active); in experiment [6], 51.8 µM (active); in experiment [8] it was 47.7 µM (active).
On to `CC/C=C\CCCCO`, for which the compound was called inactive in experiment [1], in experiment [2], in experiment [3], in [4], in experiment [5] and in experiment [6]. The outcome in experiment [7] and in [8] was inactive.
With `CC(CO)(CO)[N+](=O)[O-]`, the result in experiment [1], in [2], in experiment [3], in [4], in experiment [5] and in experiment [6] was inactive. Moreover, the call in experiment [7] and in [8] was inactive.
Take `[Cl][Dy]([Cl])[Cl]`: the outcome in [1], in experiment [2], in experiment [3], in [4], in [5] and in [6] was inactive. Further, the call in experiment [7] and in experiment [8] was inactive.
Regarding `O=C(c1ccc(OCCN2CCCCC2)cc1)c1c(-c2ccc(O)cc2)sc2cc(O)ccc12`, the result in experiment [9], in experiment [1], in experiment [2], in experiment [3], in experiment [4] and in experiment [5] was inactive. The call in experiment [6], in [7] and in experiment [8] was inactive. For the same compound, the AC50 in experiment [1] was 11.1 µM (active) and 14.7 µM (active); in experiment [2], 15.2 µM (active); in [3] it was 14.8 µM (active) and 7.91 µM (active); in [4], 20.3 µM (active) and 19.9 µM (active); in experiment [5] it was 19.3 µM (active); in [6], 17.5 µM (active) and 16.9 µM (active) and 13.1 µM (active). The AC50 in experiment [7] was 11.1 µM (active) and 15.4 µM (active).
Take `Brc1cc(Br)cc(Br)c1`: the outcome in [1], in experiment [2], in experiment [3], in experiment [4], in experiment [5] and in [6] was inactive. The compound was classed as inactive in [7] and in [8].
As for `C=CC(O)CCCCC` (stereo not given), the outcome in experiment [1], in experiment [2], in experiment [3], in experiment [5], in experiment [6] and in experiment [7] was inactive. The compound was called inactive in experiment [8]. In addition, the AC50 in [4] was 37.3 µM (active).
In the case of `CC(=O)c1ccc(O)cc1`, the compound was called inactive in [1], in experiment [2], in [3], in experiment [4], in [5] and in experiment [6]. Also, the result in experiment [7] and in experiment [8] was inactive.
As to `CC(C)N1C(=O)c2ccccc2C1=O`, the result in experiment [1], in experiment [2], in experiment [3], in [4], in experiment [5] and in [6] was inactive. The compound was called inactive in experiment [7] and in experiment [8].
For `CN(C)CCC=C1c2ccccc2CCc2ccccc21`, the AC50 was 33.4 µM (active) in [1], 27 µM (active) in experiment [4] and 61.2 µM (active) in experiment [6]. For the same compound, the outcome in [2], in experiment [3], in [5], in [7] and in experiment [8] was inactive.
